PTHR1 agonist: activates the human parathyroid hormone receptor PTHR1 | Q03431 | HEK293 GP2 PTHR1 cells, GloSensor cAMP luminescence, 1 h | Potency, µM (doses to about 115 µM), for the others: at the top dose activation, actives largely listed as activators | hit rate 0.075% among 410,000 | AID 743266; further: nearly all actives have a fitted effect of over 55% in size
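HEK-293-derived GP2 cells expressing PTHR1 and a GloSensor cAMP reporter, 3,000/well, plated overnight, given luciferin plus IBMX (each 0.5 mM as added) for 1 h at 37 °C, then compound for 1 h at 37 °C. Luminescence was read after 15 min at room temperature.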
GLP1R cytotox: cytotoxic in the GLP-1 receptor inverse agonist counter-screen; Potency, µM (titrated, usually from 38.3 µM), for the others: top-dose activity change, negative = inhibition, hits mostly inhibitors; HEK293 cAMP-luciferase reporter cells, luminescence, 24 h; hit rate 0.13% among 410,000;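 further: loss of luciferase light is scored as toxicity; on the % scale 0 is the no-effect control and ±100 the full control effect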
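Seeding density was 200 cells/uL; after overnight-length (12 h) culture, 23 nL compounds went on for 24 h at 37 °C. Readout used a luciferase detection reagent, luminescence taken after 12 min at room temperature.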
GLP-1R inv ag: acts as inverse agonist at human GLP-1 receptor | P43220 | Potency, µM (highest dose often 38.3 µM), without a hit: top-dose activity change, negative = inhibition, actives largely listed as inhibitors | HEK293 GLP-1R CRE-luciferase, luminescence, 24 h; GLP-1R form is constitutively active | hit rate 1.6% among 410,000; further: on the % scale 0 is the no-effect control and ±100 the full control effect; nearly all actives have a fitted effect of over 55% in size
Target sequence (P43220 whole entry, looked up): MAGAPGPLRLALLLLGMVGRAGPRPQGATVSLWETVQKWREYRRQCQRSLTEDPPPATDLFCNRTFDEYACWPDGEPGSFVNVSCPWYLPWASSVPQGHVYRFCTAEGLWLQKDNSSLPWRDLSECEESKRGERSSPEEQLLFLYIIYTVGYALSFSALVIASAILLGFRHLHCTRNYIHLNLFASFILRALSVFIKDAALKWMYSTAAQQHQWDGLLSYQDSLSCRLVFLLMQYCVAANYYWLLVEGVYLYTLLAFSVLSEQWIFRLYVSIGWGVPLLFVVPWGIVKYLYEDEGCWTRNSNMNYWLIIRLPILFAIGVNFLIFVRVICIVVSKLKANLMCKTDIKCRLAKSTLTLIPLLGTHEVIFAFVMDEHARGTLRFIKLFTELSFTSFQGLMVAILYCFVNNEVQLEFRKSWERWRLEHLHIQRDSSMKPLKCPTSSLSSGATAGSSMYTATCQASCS
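Inverse agonism was detected as reduced cAMP-driven luciferase luminescence after 24 h compound treatment. The cells were HEK293 clones expressing constitutively active human GLP-1R with the reporter. Reporter-only and GPR119 cell lines served as counterscreen controls.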
GCN5L2 inh: GCN5L2 (KAT2A) acetyltransferase inhibition | AID 504327 | hit rate 0.21% among 390,000 | GCN5L2 HAT assay, ThioGlo1 CoA-SH fluorescence | Q92830 | Potency, µM (titrated, usually from 58.9 µM), without a hit: top-dose activity change, negative = inhibition, usual class: inhibitors; further: on the % scale 0 is the no-effect control and ±100 the full control effect
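Compounds, pin-transferred from DMSO stocks, meet 20nM GCN5L2 for 15 min before the reaction begins with H3(1-25) peptide (75uM) and acetyl-CoA (70uM). Thiol-reactive ThioGlo1 reports CoA release over 20 min at room temperature.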
RGS4 inhibitor: inhibitors of human regulator of G protein signaling 4; Transcreener GDP fluorescence polarization, RGS4-accelerated GTP hydrolysis; P49798; Potency, µM (top dose mostly 114 µM), for the others: at the top dose activity change, negative = inhibition, hits mostly inhibitors; hit rate 0.039% among 390,000; further: on the % scale 0 is the no-effect control and ±100 the full control effect; nearly all actives have a fitted effect of over 75% in size
Target sequence (P49798 whole entry, looked up): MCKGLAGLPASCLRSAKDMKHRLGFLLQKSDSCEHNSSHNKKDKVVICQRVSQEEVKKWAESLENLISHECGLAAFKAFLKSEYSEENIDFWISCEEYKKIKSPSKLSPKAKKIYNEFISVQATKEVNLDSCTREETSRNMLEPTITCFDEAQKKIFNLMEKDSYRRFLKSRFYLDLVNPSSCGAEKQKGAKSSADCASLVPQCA
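MLSMR compounds (23 nl, pin-transferred) preincubated 10 min at room temperature with a 500nM (2x) first reagent, then RGS4 at 900nM (2x) plus Transcreener GDP mix added; fluorescence polarization (620/688 nm) read before and after 90 min at 30 °C.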
GLP-1R agonist: agonists of human GLP-1 receptor; AID 624172; HEK293 GLP-1R CRE-luciferase, luminescence, 4-6 h; cells express a hypersensitive GLP-1R form; Potency, µM (highest dose often 45.6 µM), without a hit: at the top dose activation, most hits filed as activators; hit rate 0.007% among 380,000; further: % of control where 0% means no effect
* marks the source's active call; other numbers are inactive results; [ ] = dose if it differs, or a comment. Sampled rows, rich in hits. Any-hit rate of the full collection: about 1.8%. The call rests on the fitted dose curve; in most records, active means well fitted curve in the direction sought with a large enough effect; inconclusive means small, poorly fitted or top-dose-only effect, or another doubt; inactive means no such curve, though single readings can be large; an effect the other way counts as inactive or inconclusive. Potency means the concentration at half of the fitted maximal effect.

`COc1ccc(N2CCN(c3ncnc4scc(-c5ccc(C)cc5)c34)CC2)cc1` gave PTHR1 agonist inactive, GLP1R cytotox 3.4%, GLP-1R inv ag 2µM*, GCN5L2 inh -10.4%, RGS4 inhibitor -2.4% and GLP-1R agonist 10.3%.
Screening CCC1CCCCN1C(=O)Cn1c(=O)n(-c2ccc(Cl)c(Cl)c2)c(=O)c2c(C)c(C(=O)N(C)C)sc21 (stereo not given) returned PTHR1 agonist inactive, GLP1R cytotox 0.0%, GLP-1R inv ag 0.7%, GCN5L2 inh -3.7% and RGS4 inhibitor 1.7%.
`Fc1ccc(-n2cc(-c3ccccc3)c3c(N4CCOCC4)ncnc32)cc1` gave PTHR1 agonist -15.7%, GLP1R cytotox -3.3%, GLP-1R inv ag inconclusive, GCN5L2 inh -23.3%, RGS4 inhibitor -3.6% and GLP-1R agonist 6.5%.
`O=c1c2ccccc2cnn1Cc1ccc(Cl)c(Cl)c1` gave PTHR1 agonist -90.2%, GLP1R cytotox 12.1%, GLP-1R inv ag 10µM*, GCN5L2 inh -1.0%, RGS4 inhibitor -12.7% and GLP-1R agonist 34.4%.
For Cc1ccccc1NC(=O)[C@H](CSCc1ccccc1)N1Cc2ccccc2C1=O the results were PTHR1 agonist -35.0%, GLP1R cytotox -4.8%, GLP-1R inv ag inconclusive, GCN5L2 inh -9.1%, RGS4 inhibitor -7.4% and GLP-1R agonist -2.2%.
`COc1ccccc1CN(Cc1nc2ccccc2c(=O)[nH]1)C(=O)Nc1ccc(C)cc1` gave PTHR1 agonist -12.8%, GLP1R cytotox inconclusive, GLP-1R inv ag 10µM*, GCN5L2 inh 2.9%, RGS4 inhibitor -9.0% and GLP-1R agonist 6.3%.
`Cc1ccc(S(=O)(=O)c2nc(Cc3ccccc3)oc2N2CCOCC2)cc1` gave PTHR1 agonist inactive, GLP1R cytotox -15.7%, GLP-1R inv ag 6.7%, GCN5L2 inh -7.3%, RGS4 inhibitor inconclusive and GLP-1R agonist -4.4%.
`COc1cccc(-c2cnc3c(NC=O)cc(-c4ccc(OC)cc4OC)cn23)c1` gave PTHR1 agonist -20.1%, GLP1R cytotox -36.5%, GLP-1R inv ag 0.794µM* and GLP-1R agonist inconclusive.
CC1CCc2nc(N)c(C#N)c(-c3cccnc3)c2C1 (stereo not given) was read as PTHR1 agonist inactive, GLP1R cytotox 7.5%, GLP-1R inv ag 0.891µM*, GCN5L2 inh -2.4%, RGS4 inhibitor -5.5% and GLP-1R agonist -2.6%.
For O=C(Nc1ccc(Cl)c(C(F)(F)F)c1)C1CCCN(S(=O)(=O)c2cccc3cccnc23)C1 (stereo not given) the results were PTHR1 agonist inactive, GLP1R cytotox 1.1%, GLP-1R inv ag 42.0%, GCN5L2 inh -0.2% and RGS4 inhibitor 3.3%.
COc1ccccc1C(=O)Nc1ccnn1C1CCN(CCCC2CCCC2)CC1 was read as PTHR1 agonist inactive, GLP1R cytotox inconclusive, GLP-1R inv ag inconclusive, GCN5L2 inh -1.1%, RGS4 inhibitor 2.4% and GLP-1R agonist -3.2%.
Screening O=C1/C(=C\c2cccs2)N=C(c2cccs2)N1Nc1ccccc1 returned PTHR1 agonist -3.3%, GLP1R cytotox inconclusive, GLP-1R inv ag inconclusive, GCN5L2 inh -13.3%, RGS4 inhibitor -19.8% and GLP-1R agonist 14.8%.
`Cc1ccc(NS(=O)(=O)c2ccc3c(c2)NC(=O)CO3)cc1Cl` gave PTHR1 agonist -20.5%, GLP1R cytotox -9.8%, GLP-1R inv ag 10µM*, GCN5L2 inh -3.3%, RGS4 inhibitor 11.4% and GLP-1R agonist -1.1%.
For CC(Oc1ccc2cc(-c3ccccc3)c(=O)oc2c1)C(=O)NCC1CCC(C(=O)O)CC1 (stereo not given) the results were PTHR1 agonist inactive, GLP1R cytotox -5.6%, GLP-1R inv ag -0.4%, GCN5L2 inh 31.6µM*, RGS4 inhibitor -12.0% and GLP-1R agonist 9.1%.
For COc1ccc(OC)c(NC(=O)CN(c2ccc(C(C)C)cc2)S(=O)(=O)c2c(C)noc2C)c1 the results were PTHR1 agonist -2.0%, GLP1R cytotox -16.5%, GLP-1R inv ag inconclusive, GCN5L2 inh -10.7%, RGS4 inhibitor -8.6% and GLP-1R agonist 0.0%.
Cc1ccc(NC(=O)N2CCc3c([nH]c4ccccc34)C2c2ccccc2F)c(Cl)c1 (stereo not given) was read as PTHR1 agonist inconclusive, GLP1R cytotox -12.2%, GLP-1R inv ag 10µM*, GCN5L2 inh -4.1% and RGS4 inhibitor -7.2%.
Screening COc1ccc(-c2cc(-c3ccc(Cl)cc3)c(C#N)c(SCC(=O)O)n2)cc1 returned PTHR1 agonist -59.3%, GLP1R cytotox -12.1%, GLP-1R inv ag inconclusive, GCN5L2 inh inconclusive, RGS4 inhibitor -24.7% and GLP-1R agonist -3.9%.
Screening CCN1C(=O)[C@H]2[C@@H](c3ccc(-c4ccc(F)cc4)cc3)N3CCCC[C@@]3(C(=O)OC)[C@H]2C1=O returned PTHR1 agonist -12.7%, GLP1R cytotox 7.9%, GLP-1R inv ag 5.62µM*, GCN5L2 inh -10.6%, RGS4 inhibitor -9.4% and GLP-1R agonist -6.3%.
`CCCc1cc(=O)oc2cc(C)cc(OC(C)C(=O)NCCCn3ccnc3)c12` (stereo not given) gave PTHR1 agonist inactive, GLP1R cytotox 2.3%, GLP-1R inv ag 19.1%, GCN5L2 inh -12.7%, RGS4 inhibitor -8.4%[11.4 µM] and GLP-1R agonist 5.4%.
CN(CC(=O)Nc1ccccc1Cl)C(=O)c1ccc(COc2ccccc2)cc1 was read as PTHR1 agonist -37.3%, GLP1R cytotox 3.0%, GLP-1R inv ag inconclusive, GCN5L2 inh inconclusive, RGS4 inhibitor -11.1% and GLP-1R agonist 19.0%.
CCC1(CC)C(=O)C2=C3C1[C@H](C(=O)OC)CC(C(=O)OC)C[C@H]3[C@H]1C(=O)N(C)C(=O)[C@H]1[C@H]2C (stereo not given in full) was read as RGS4 inhibitor 13.3%.
COc1ccc(F)c(CN2CCCC(CO)(Cc3cccc(Cl)c3)C2)c1 (stereo not given) was read as PTHR1 agonist inactive, GLP1R cytotox -6.6%, GLP-1R inv ag inconclusive, GCN5L2 inh -4.7%, RGS4 inhibitor -4.3% and GLP-1R agonist 9.7%.
`Cc1nnc(SCC(=O)NC2CCCC(C)C2C)n1N` (stereo not given) gave PTHR1 agonist inactive, GLP1R cytotox -2.2%, GLP-1R inv ag -11.7%, GCN5L2 inh -0.3%, RGS4 inhibitor 5.0% and GLP-1R agonist -10.9%.
Screening CCOC(=S)SCC(=O)Nc1nc(-c2ccc(Br)cc2)cs1 returned PTHR1 agonist -29.2%, GLP1R cytotox 5.01µM*, GLP-1R inv ag 0.0%, GCN5L2 inh -5.9%, RGS4 inhibitor -21.6% and GLP-1R agonist -3.8%.
Cc1cc(C)nc(-n2nc(C)cc2NC(=O)CN2CCC(C)CC2)n1 was read as PTHR1 agonist -18.5%, GLP1R cytotox 5.01µM*, GLP-1R inv ag inconclusive, GCN5L2 inh -3.0%, RGS4 inhibitor -33.6% and GLP-1R agonist 16.6%.
`CC(C)(C)Cc1c(-c2ccccc2)nc2ccc(Cl)cn12` gave PTHR1 agonist -27.9%, GLP1R cytotox inconclusive, GLP-1R inv ag 12.6µM* and GLP-1R agonist -5.9%.
CCN(CC)S(=O)(=O)c1ccc(NC(=O)c2ccc(OCC3CCCO3)cc2)cc1 (stereo not given) was read as PTHR1 agonist -94.1%, GLP1R cytotox 2.5%, GLP-1R inv ag inconclusive, GCN5L2 inh -1.4%, RGS4 inhibitor -19.1% and GLP-1R agonist -4.1%.

Assay outcomes deposited in PubChem by National Center for Advancing Translational Sciences (NCATS).
